Measurements from PubChem BioAssay (NCATS).
Records with an inconclusive call do not appear. Entries that show only a call come without a potency. Activity calls are given as the source filed them. Calls follow the shape of the dose curve; as a rule, active = well fitted curve in the direction sought with a large enough effect; inconclusive = small, poorly fitted or top-dose-only effect, or another doubt; inactive = no such curve, though single readings can be large; an effect the other way counts as inactive or inconclusive. Peptide text beside a SMILES is read from it.

Columns and labels:
[1] = Cell Viability - LYMP2-004 (AID 966); also: nearly all actives have a fitted effect of over 65% in size
Method in brief: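 Viable-cell number estimated from ATP luminescence (CellTiter-Glo) in 2500 human lymphoblastoid cells/well after 24 hr at 37 C with compound. AC50 fitted to the standard Hill equation.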

[2] = Cell Viability - LYMP2-005 (AID 967);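 also: cells exposed to compound for 24 h at 37 °C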
Method in brief: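 Acute cytotoxicity is scored as a concentration-dependent drop in intracellular ATP in human lymphoblastoid LYMP2-005 cells after 24 h compound treatment. ATP is quantified by luciferase luminescence, and AC50 is derived by Hill-equation modelling.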

[3] = Cell Viability - LYMP2-009 (AID 968);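 also: cells exposed to compound for 24 h at 37 °C; nearly all actives have a fitted effect of over 55% in size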
[4] = Cell Viability - LYMP2-011 (AID 969);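 also: cells exposed to compound for 24 hours; nearly all actives have a fitted effect of over 60% in size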
Method in brief: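 Cells seeded at 2500 per well rest 5 hr before compound addition, then incubate 24 hr at 37 C. CellTiter-Glo reagent is added for 30 min at room temperature before luminescence detection.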

[5] = Cell Viability - LYMP2-013 (AID 970);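 also: cells exposed to compound for 24 h at 37 °C; nearly all actives have a fitted effect of over 55% in size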
Method in brief: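 In complete culture medium, human lymphoblastoid cells were dosed for 24 hr at 37 C, with tetraoctylammonium bromide (6.4pM to 92 uM) as positive control. Viability reflects luciferase-based ATP signal; AC50 derived from concentration-response curves.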

[6] = Cell Viability - LYMP2-015 (AID 971); also: nearly all actives have a fitted effect of over 55% in size
Method in brief: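 AC50 values reflect Hill-model fits of ATP-based luminescence (CellTiter-Glo) from a human lymphoblastoid line, 2500 cells/well, treated 24 hr at 37 C.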

[7] = Cell Viability - LYMP2-017 (AID 972);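 also: cells exposed to compound for 24 hours at 37 °C; nearly all actives have a fitted effect of over 55% in size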
Method in brief: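 In this qHTS format, lymphoblastoid cells in complete medium receive test compound for a day at 37 C before ATP content is quantified by luciferase luminescence. Reported AC50 figures come from standard Hill-equation curve fitting.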

[8] = Cell Viability - LYMP2-019 (AID 973)
Method in brief: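 AC50 values come from Hill-equation modelling of qHTS concentration-response curves, where viability is measured as luciferase-based ATP luminescence in the lymphoblastoid line after 24 hr compound exposure in complete culture medium.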

[9] = Cell Viability - LYMP2-021 (AID 974)
Method in brief: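 In qHTS format, compounds are tested against 2500 lymphoblastoid cells per well for 24 h; viable cell number is inferred from ATP-driven luciferase light, and Hill-equation fitting yields AC50 values.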

[10] = Cell Viability - LYMP2-023 (AID 975)
Method in brief: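 In this qHTS, ATP-based luciferase luminescence (CellTiter-Glo) is quantified in human lymphoblastoid cells after 24 hr compound treatment at 37 C; tetraoctylammonium bromide serves as positive control. Concentration-response curves are Hill-fitted to give AC50.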

[11] = Cell Viability - LYMP2-002 (AID 977);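 also: compound exposure lasted 24 h at 37 °C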
Method in brief: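 In this qHTS viability screen, 2500 human lymphoblastoid cells per well receive compound for 24 hr at 37 C, and luciferase-based ATP luminescence gives the viability signal. Tetraoctylammonium bromide serves as positive control.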

[12] = Cell Viability - LYMP2-006 (AID 978);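 also: cells exposed to compound for 24 hours; nearly all actives have a fitted effect of over 60% in size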
Method in brief: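 Cells are seeded at 2500 per well and rested 5 hr at 37 C. Compounds are added across a concentration series for 24 hr at 37 C, after which ATP is quantified by luciferase luminescence.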

[13] = Cell Viability - LYMP2-007 (AID 979);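 also: cells exposed to compound for 24 h before reading; nearly all actives have a fitted effect of over 60% in size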
Method in brief: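 Measured via luciferase-based ATP quantitation: lymphoblastoid cells, 24 hr compound exposure at 37 C, AC50 from Hill fits.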

[14] = Cell Viability - LYMP2-008 (AID 980); also: nearly all actives have a fitted effect of over 60% in size
Method in brief: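 Measured: ATP-dependent luminescence, proportional to viable cell number, in human lymphoblastoid cells treated 24 hr with compound in complete culture medium. Values are AC50s from Hill-equation modelling of qHTS titrations.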

[15] = Cell Viability - LYMP2-010 (AID 981)
Method in brief: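 This 24 hr viability screen uses LYMP2-010 lymphoblastoid cells, quantifies ATP via luciferase luminescence, and derives AC50 from Hill fits of qHTS concentration-response data.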

[16] = Cell Viability - LYMP2-012 (AID 982)
[17] = Cell Viability - LYMP2-014 (AID 983);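 also: cells exposed to compound for 24 h at 37 °C; nearly all actives have a fitted effect of over 50% in size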
Method in brief: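 Quantitative HTS in lymphoblastoid cells: 24 hr compound exposure, then CellTiter-Glo ATP luminescence. Positive control was tetraoctylammonium bromide, 6.4pM to 92 uM.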

[18] = Cell Viability - LYMP2-018 (AID 985); also: nearly all actives have a fitted effect of over 50% in size
Method in brief: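 In this qHTS viability assay, cells are treated for 24 hr and cellular ATP is quantified by luciferase-based luminescence, with tetraoctylammonium bromide as positive control.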

[19] = Cell Viability - LYMP2-022 (AID 987); also: nearly all actives have a fitted effect of over 55% in size
Method in brief: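 In this qHTS cytotoxicity screen, compound titrations were incubated 24 hr at 37 C with human lymphoblastoid cells in complete medium. Luciferase-based ATP luminescence provided the viability signal.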

[20] = Cell Viability - LYMP2-024 (AID 988); also: nearly all actives have a fitted effect of over 60% in size
Method in brief: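 Cells at 2500 per well received compound for 24 hr after a 5 hr settling period. Viability was scored by CellTiter-Glo luminescence, with AC50 from Hill fits.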
Potency is read from the fitted curve at half-maximal effect.

Structure (SMILES): NS(=O)(=O)c1cc(C(=O)O)c(NCc2ccco2)cc1Cl
- Potency [1]: inactive
- Potency [2]: inactive
- Potency [3]: inactive
- Potency [4]: inactive
- Potency [5]: inactive
- Potency [6]: inactive
- Potency [7]: inactive
- Potency [8]: inactive
- Potency [9]: inactive
- Potency [10]: inactive
- Potency [11]: inactive
- Potency [12]: inactive
- Potency [13]: inactive
- Potency [14]: inactive
- Potency [15]: inactive
- Potency [16]: inactive
- Potency [17]: inactive
- Potency [18]: inactive
- Potency [19]: inactive
- Potency [20]: inactive

Structure (SMILES): c1ccc2[nH]c(-c3cscn3)nc2c1
- Potency [1]: inactive
- Potency [2]: inactive
- Potency [3]: inactive
- Potency [4]: inactive
- Potency [5]: inactive
- Potency [6]: inactive
- Potency [7]: inactive
- Potency [8]: inactive
- Potency [9]: inactive
- Potency [10]: inactive
- Potency [11]: inactive
- Potency [12]: inactive
- Potency [13]: inactive
- Potency [14]: inactive
- Potency [15]: inactive
- Potency [16]: inactive
- Potency [17]: inactive
- Potency [18]: inactive
- Potency [19]: inactive
- Potency [20]: inactive

Structure (SMILES): COc1c2occc2cc2ccc(=O)oc12
- Potency [1]: inactive
- Potency [2]: inactive
- Potency [3]: inactive
- Potency [4]: inactive
- Potency [5]: inactive
- Potency [6]: inactive
- Potency [7]: inactive
- Potency [8]: inactive
- Potency [9]: inactive
- Potency [10]: inactive
- Potency [11]: inactive
- Potency [12]: inactive
- Potency [13]: inactive
- Potency [14]: inactive
- Potency [15]: inactive
- Potency [16]: inactive
- Potency [17]: inactive
- Potency [18]: inactive
- Potency [19]: inactive
- Potency [20]: inactive

Structure (SMILES): COC(=O)[C@H](Cc1ccccc1)NC(=O)[C@@H](N)CC(=O)O (H-Asp-Phe-OMe)
- Potency [1]: inactive
- Potency [2]: inactive
- Potency [3]: inactive
- Potency [4]: inactive
- Potency [5]: inactive
- Potency [6]: inactive
- Potency [7]: inactive
- Potency [8]: inactive
- Potency [9]: inactive
- Potency [10]: inactive
- Potency [11]: inactive
- Potency [12]: inactive
- Potency [13]: inactive
- Potency [14]: inactive
- Potency [15]: inactive
- Potency [16]: inactive
- Potency [17]: inactive
- Potency [18]: inactive
- Potency [19]: inactive
- Potency [20]: inactive

Structure (SMILES): CS(=O)(=O)OCCCCOS(C)(=O)=O
- Potency [1]: inactive
- Potency [2]: inactive
- Potency [3]: inactive
- Potency [4]: inactive
- Potency [5]: inactive
- Potency [6]: inactive
- Potency [7]: inactive
- Potency [8]: inactive
- Potency [9]: inactive
- Potency [10]: inactive
- Potency [11]: inactive
- Potency [12]: inactive
- Potency [13]: inactive
- Potency [14]: inactive
- Potency [15]: inactive
- Potency [16]: inactive
- Potency [17]: inactive
- Potency [18]: inactive
- Potency [19]: inactive
- Potency [20]: inactive

Structure (SMILES): Cc1ccc(C)c(OCCCC(C)(C)C(=O)O)c1
- Potency [1]: inactive
- Potency [2]: inactive
- Potency [3]: inactive
- Potency [4]: inactive
- Potency [5]: inactive
- Potency [6]: inactive
- Potency [7]: inactive
- Potency [8]: inactive
- Potency [9]: inactive
- Potency [10]: inactive
- Potency [11]: inactive
- Potency [12]: inactive
- Potency [13]: inactive
- Potency [14]: inactive
- Potency [15]: inactive
- Potency [16]: inactive
- Potency [17]: inactive
- Potency [18]: inactive
- Potency [19]: inactive
- Potency [20]: inactive

Structure (SMILES): CC(=O)Nc1ccc(O)cc1
- Potency [1]: inactive
- Potency [2]: inactive
- Potency [3]: inactive
- Potency [4]: inactive
- Potency [5]: inactive
- Potency [6]: inactive
- Potency [7]: inactive
- Potency [8]: inactive
- Potency [9]: inactive
- Potency [10]: inactive
- Potency [11]: inactive
- Potency [12]: inactive
- Potency [13]: inactive
- Potency [14]: inactive
- Potency [15]: inactive
- Potency [16]: inactive
- Potency [17]: inactive
- Potency [18]: inactive
- Potency [19]: inactive
- Potency [20]: inactive

Structure (SMILES): CCCc1cc(=O)[nH]c(=S)[nH]1
- Potency [1]: inactive
- Potency [2]: inactive
- Potency [3]: inactive
- Potency [4]: inactive
- Potency [5]: inactive
- Potency [6]: inactive
- Potency [7]: inactive
- Potency [8]: inactive
- Potency [9]: inactive
- Potency [10]: inactive
- Potency [11]: inactive
- Potency [12]: inactive
- Potency [13]: inactive
- Potency [14]: inactive
- Potency [15]: inactive
- Potency [16]: inactive
- Potency [17]: inactive
- Potency [18]: inactive
- Potency [19]: inactive
- Potency [20]: inactive

Structure (SMILES): Cc1cc(O)c2c(c1)C(=O)c1cc(O)cc(O)c1C2=O
- Potency [1]: inactive
- Potency [2]: inactive
- Potency [4]: inactive
- Potency [6]: inactive
- Potency [16]: inactive
- Potency [19]: inactive

Structure (SMILES): CCCCC(CC)COC(=O)C(C#N)=C(c1ccccc1)c1ccccc1 (stereo unspecified)
- Potency [1]: inactive
- Potency [2]: inactive
- Potency [3]: inactive
- Potency [4]: inactive
- Potency [5]: inactive
- Potency [6]: inactive
- Potency [7]: inactive
- Potency [8]: inactive
- Potency [9]: inactive
- Potency [10]: inactive
- Potency [11]: inactive
- Potency [12]: inactive
- Potency [13]: inactive
- Potency [14]: inactive
- Potency [15]: inactive
- Potency [16]: inactive
- Potency [17]: inactive
- Potency [18]: inactive
- Potency [19]: inactive
- Potency [20]: inactive

Structure (SMILES): Nc1ccc(S(N)(=O)=O)cc1
- Potency [1]: inactive
- Potency [2]: inactive
- Potency [3]: inactive
- Potency [4]: inactive
- Potency [5]: inactive
- Potency [6]: inactive
- Potency [7]: inactive
- Potency [8]: inactive
- Potency [9]: inactive
- Potency [10]: inactive
- Potency [11]: inactive
- Potency [12]: inactive
- Potency [13]: inactive
- Potency [14]: inactive
- Potency [15]: inactive
- Potency [16]: inactive
- Potency [17]: inactive
- Potency [18]: inactive
- Potency [19]: inactive
- Potency [20]: inactive

Structure (SMILES): CN(C)c1ccc2nc3ccc(=[N+](C)C)cc-3sc2c1
- Potency [1]: 5.01 µM (active)
- Potency [2]: 5.01 µM (active)
- Potency [3]: 5.01 µM (active)
- Potency [4]: 6.31 µM (active)
- Potency [5]: 7.94 µM (active)
- Potency [6]: 3.98 µM (active)
- Potency [7]: 6.31 µM (active)
- Potency [8]: 3.16 µM (active)
- Potency [9]: 7.94 µM (active)
- Potency [10]: 3.98 µM (active)
- Potency [11]: 3.16 µM (active)
- Potency [12]: 5.01 µM (active)
- Potency [13]: 7.94 µM (active)
- Potency [14]: 3.16 µM (active)
- Potency [15]: 6.31 µM (active)
- Potency [16]: 6.31 µM (active)
- Potency [17]: 3.98 µM (active)
- Potency [18]: 7.94 µM (active)
- Potency [19]: 6.31 µM (active)
- Potency [20]: 6.31 µM (active)

Structure (SMILES): CCc1nc(N)nc(N)c1-c1ccc(Cl)cc1
- Potency [1]: inactive
- Potency [2]: inactive
- Potency [5]: inactive
- Potency [7]: inactive
- Potency [10]: inactive
- Potency [12]: inactive
- Potency [13]: 50.1 µM (active)
- Potency [17]: inactive
- Potency [18]: inactive
- Potency [19]: inactive
